# Results from PubChem BioAssay (EPA / NIEHS).
# “And” between values parts separate entries of the source, which are not always exact repeats. Equal values may be shown once. Results filed as inconclusive are left out. Some structures have more than one record in an assay (separate samples or runs), and their calls can disagree. The source made the active and inactive calls. The calls were made as follows: active = hit-call score of the fitted dose curve at least 0.9, where 1 is the maximum; inconclusive = response in the unintended direction; inactive = score below 0.9.
# Assays:
# [1] = ATG_M_06_XSP2: Attagene TRANS-FACTORIAL Multi-Species (XSP2) HepG2 Assay for M06 Transcription Factor (Internal Marker) (AID 2283811);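 also: hits are increases in signal above the DMSO baseline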
# Method: ATG_XSP2_multi-species_TRANS is a cell-based, multiplexed assay created by modifying the existing Attagene TRANS-FACTORIAL system to include a panel of nuclear receptors from some or all the following species: human (Homo sapiens), mouse (Mus musculus), frog (Xenopus laevis), zebrafish (Danio rerio), chicken (Gallus gallus), and turtle (Chrysemys picta). The ECOTOX-FACTORIAL format uses HepG2, a human liver cell line, with measurements taken at 24 hours after chemical dosing in a 24-well plate. Xsp2 included 3 nM 6-alpha-fluorotestosterone and 1.5 nM norgestrel to stimulate the androgen receptor.ATG_M_06_XSP2 is one of 29 assay components measured or calculated from the ATG_XSP2_multi-species_TRANS assay. It is designed to make measurements of mRNA induction, a form of inducible reporter, as detected with fluorescence intensity signals by Reverse transcription polymerase chain reaction (RT-PCR) and Capillary electrophoresis technology.This assay endpoint, ATG_M_06_XSP2, was analyzed in the positive analysis fitting direction relative to DMSO as the negative control and baseline of activity. Using a type of inducible reporter, measures of mRNA for gain-of-signal activity can be used to understand the background control at the transcription factor-level as they relate to the gene. Furthermore, this assay endpoint can be referred to as a secondary readout, because this assay has produced multiple assay endpoints where this one serves a background control function. To generalize the intended target to other relatable targets, this assay endpoint is annotated to the background measurement intended target family, where the subfamily is internal marker.
# Human liver HepG2 cells are transiently transfected with multiple reporter transcription units (MRTUs) in 6-well plates using FuGene 6 reagent (Roche; 3 ml FuGene/1 mg DNA). The MRTU constructs are regulated by a cis-regulating element (promoter). […] A major difference between the CIS and TRANS system is that in CIS activities of endogenous TFs are measured, whereas the TRANS assay evaluates changes in activities of exogenous, chimeric NR-Gal4 proteins. […] At the end of 24 hour incubation, total RNA was isolated using TriZol reagent (Invitrogen). The isolated RNA is then reverse-transcribed using oligo(dT) primer and Mo-MLV reverse transcriptase (Invitrogen) with DNAse I (Ambion) treatment for 30 min. The one-tenth of the produced cDNA was amplified by PCR using Taq DNA polymerase (Invitrogen) and two reporter sequence-specific primers. The PCR products were fluorescently labeled by primer extension with 6-arboxyfluorescein (6-FAM) 5'-labeled reporter sequence-specific primer (2 min at 95 C, 20 s at 68 C and 10 min at 72 C) and these products were digested with 5U of HpaI (New England Biolabs) for 2h at 37 C. The fragments were purified using Qiaquick PCR columns (Qiagen), analyzed on an ABI 3130xL genetic analyzer (Applied Biosystems) with peak positions identified by using a set of X-rhodamine (ROX)-labeled MapMarker1000 molecular weight standards (BioVentures). The raw capillary electrophoresis data was processed using Attagraph software (Attagene).
# [2] = system: turtle Estrogen Receptor (ERa), gene 101933533; assay: ATG_trERa_XSP2: Attagene TRANS-FACTORIAL Multi-Species (XSP2) HepG2 Assay for turtle Estrogen Receptor (ERa) (AID 2283812);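 also: actives raise reporter signal above DMSO so AC50 reflects agonist activity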
# Summary of the method: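 Readout is reporter mRNA quantified by RT-PCR with capillary electrophoresis after 24 h compound exposure, increase relative to DMSO. Uses transiently transfected human HepG2 liver cells carrying a chimeric turtle ERa-Gal4 receptor driving GAL4-UAS reporters.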
# [3] = biological target: Estrogen receptor beta (Homo sapiens) (UniProt Q92731); assay: ATG_hERb_XSP2: Attagene TRANS-FACTORIAL Multi-Species (XSP2) HepG2 Assay for human Estrogen Receptor (ERb) (AID 2283813);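 also: actives raise reporter mRNA above DMSO so AC50 reflects agonist induction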
# Sequence of Estrogen receptor beta (Homo sapiens) (Q92731 whole entry, looked up, the tested form may be a part): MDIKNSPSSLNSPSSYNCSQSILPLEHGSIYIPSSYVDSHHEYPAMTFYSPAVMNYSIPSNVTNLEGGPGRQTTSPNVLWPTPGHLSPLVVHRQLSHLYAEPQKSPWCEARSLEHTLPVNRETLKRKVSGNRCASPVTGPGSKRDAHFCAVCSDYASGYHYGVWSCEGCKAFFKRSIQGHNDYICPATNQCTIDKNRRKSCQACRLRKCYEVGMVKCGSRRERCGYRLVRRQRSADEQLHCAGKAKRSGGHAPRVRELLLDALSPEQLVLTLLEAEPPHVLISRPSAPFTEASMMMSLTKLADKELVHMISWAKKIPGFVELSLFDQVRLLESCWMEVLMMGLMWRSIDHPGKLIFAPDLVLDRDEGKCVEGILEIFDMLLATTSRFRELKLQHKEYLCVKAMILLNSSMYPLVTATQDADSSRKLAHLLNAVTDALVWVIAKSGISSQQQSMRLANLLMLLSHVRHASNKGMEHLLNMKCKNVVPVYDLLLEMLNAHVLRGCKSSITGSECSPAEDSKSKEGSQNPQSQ
# Summary of the method: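 Transient TRANS reporter system in HepG2: after 24 h of chemical, RNA is reverse-transcribed, reporter cDNA amplified, FAM-labelled and sized by capillary electrophoresis. Induction of the human ERb-Gal4 reporter is measured relative to DMSO.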
# [4] = biological target: GAL4 Transcription Factor (Internal Marker), GAL4 (gene 855828) (UniProt P04386); assay: ATG_GAL4_XSP2: Attagene TRANS-FACTORIAL Multi-Species (XSP2) HepG2 Assay for GAL4 Transcription Factor (Internal Marker) (AID 2283814);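 also: GAL4 reporter mRNA background control in MRTU transfected cells not a receptor target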
# Sequence of GAL4 Transcription Factor (Internal Marker), GAL4 (gene 855828) (P04386 whole entry, looked up, the tested form may be a part): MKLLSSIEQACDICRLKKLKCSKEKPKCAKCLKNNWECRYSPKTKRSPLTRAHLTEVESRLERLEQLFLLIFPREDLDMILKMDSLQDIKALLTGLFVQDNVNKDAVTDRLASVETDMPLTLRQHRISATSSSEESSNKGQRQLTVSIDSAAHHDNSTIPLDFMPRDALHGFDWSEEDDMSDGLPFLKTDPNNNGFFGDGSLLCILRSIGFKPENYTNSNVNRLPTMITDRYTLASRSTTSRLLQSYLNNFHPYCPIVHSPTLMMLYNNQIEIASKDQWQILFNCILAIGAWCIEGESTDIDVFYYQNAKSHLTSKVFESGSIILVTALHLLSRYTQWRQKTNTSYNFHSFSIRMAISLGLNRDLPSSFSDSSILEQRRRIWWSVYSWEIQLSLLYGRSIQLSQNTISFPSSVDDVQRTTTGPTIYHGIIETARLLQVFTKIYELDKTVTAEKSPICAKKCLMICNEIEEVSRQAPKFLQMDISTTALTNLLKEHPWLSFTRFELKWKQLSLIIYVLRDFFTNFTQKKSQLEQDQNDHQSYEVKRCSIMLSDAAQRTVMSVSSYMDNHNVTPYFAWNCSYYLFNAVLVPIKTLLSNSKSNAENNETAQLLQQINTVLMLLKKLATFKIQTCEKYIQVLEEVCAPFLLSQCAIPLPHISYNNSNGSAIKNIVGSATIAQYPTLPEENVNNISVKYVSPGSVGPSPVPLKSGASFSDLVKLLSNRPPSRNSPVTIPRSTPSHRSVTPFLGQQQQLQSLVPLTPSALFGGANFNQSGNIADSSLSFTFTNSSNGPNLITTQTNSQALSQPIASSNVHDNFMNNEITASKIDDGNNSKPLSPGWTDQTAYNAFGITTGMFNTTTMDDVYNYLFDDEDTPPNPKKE
# Summary of the method: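 Background-control readout: gain-of-signal fitted against DMSO. After 24 h exposure of transfected HepG2 (MRTU, GAL4-UAS reporters; 3 nM 6-alpha-fluorotestosterone, 1.5 nM norgestrel present), transcripts quantified by RT-PCR and capillary electrophoresis fluorescence.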
# [5] = biological target: chicken Estrogen Receptor (ERa), ESR1 (gene 396099) (UniProt P06212); assay: ATG_chERa_XSP2: Attagene TRANS-FACTORIAL Multi-Species (XSP2) HepG2 Assay for chicken Estrogen Receptor (ERa) (AID 2283817);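 also: actives raise reporter signal above DMSO so AC50 reflects ER activation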
# Sequence of chicken Estrogen Receptor (ERa), ESR1 (gene 396099) (P06212 whole entry, looked up, the tested form may be a part): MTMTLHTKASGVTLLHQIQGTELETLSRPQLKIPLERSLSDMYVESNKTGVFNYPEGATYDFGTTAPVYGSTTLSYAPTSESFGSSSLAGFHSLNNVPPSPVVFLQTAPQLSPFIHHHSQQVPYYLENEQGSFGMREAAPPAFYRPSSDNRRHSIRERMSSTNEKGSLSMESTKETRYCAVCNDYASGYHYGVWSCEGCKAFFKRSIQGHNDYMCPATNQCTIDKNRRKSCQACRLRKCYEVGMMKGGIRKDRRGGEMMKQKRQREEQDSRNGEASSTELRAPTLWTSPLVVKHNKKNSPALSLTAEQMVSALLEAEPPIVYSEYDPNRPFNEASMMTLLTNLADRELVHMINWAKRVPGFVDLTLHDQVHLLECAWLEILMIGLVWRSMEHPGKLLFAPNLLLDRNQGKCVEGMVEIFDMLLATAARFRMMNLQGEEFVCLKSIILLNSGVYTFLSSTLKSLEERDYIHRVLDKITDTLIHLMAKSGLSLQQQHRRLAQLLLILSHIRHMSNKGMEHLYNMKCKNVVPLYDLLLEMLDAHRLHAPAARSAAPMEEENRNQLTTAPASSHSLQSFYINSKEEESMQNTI
# Summary of the method: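 Reporter mRNA induction read by RT-PCR, fluorescent labelling and capillary electrophoresis after 24 h exposure; positive-direction fit against DMSO baseline. HepG2 cells transfected with multiplexed GAL4-UAS units including chicken ERa chimera; medium contained 3 nM 6-alpha-fluorotestosterone plus 1.5 nM norgestrel.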
# [6] = system: zebrafish Estrogen Receptor (ER2a), gene 317734; assay: ATG_zfER2a_XSP2: Attagene TRANS-FACTORIAL Multi-Species (XSP2) HepG2 Assay for zebrafish Estrogen Receptor (ER2a) (AID 2283818);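 also: hits raise reporter mRNA so AC50 reflects activation of zebrafish ER2a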
# Summary of the method: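 Multiplexed trans-reporter readout: RT-PCR then capillary electrophoresis of reporter transcripts after 24 h compound treatment. Human HepG2 carries transfected zebrafish ER2a-Gal4 chimera; 3 nM 6-alpha-fluorotestosterone plus 1.5 nM norgestrel present. Induction scored against DMSO.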
# [7] = biological target: human Thyroid hormone Receptor beta (TRb), THRB (gene 7068) (UniProt P10828); assay: ATG_hTRb_XSP1: Attagene TRANS-FACTORIAL Multi-Species (XSP1) HepG2 Assay for human Thyroid hormone Receptor beta (TRb) (AID 2283808)
# Sequence of human Thyroid hormone Receptor beta (TRb), THRB (gene 7068) (P10828 whole entry, looked up, the tested form may be a part): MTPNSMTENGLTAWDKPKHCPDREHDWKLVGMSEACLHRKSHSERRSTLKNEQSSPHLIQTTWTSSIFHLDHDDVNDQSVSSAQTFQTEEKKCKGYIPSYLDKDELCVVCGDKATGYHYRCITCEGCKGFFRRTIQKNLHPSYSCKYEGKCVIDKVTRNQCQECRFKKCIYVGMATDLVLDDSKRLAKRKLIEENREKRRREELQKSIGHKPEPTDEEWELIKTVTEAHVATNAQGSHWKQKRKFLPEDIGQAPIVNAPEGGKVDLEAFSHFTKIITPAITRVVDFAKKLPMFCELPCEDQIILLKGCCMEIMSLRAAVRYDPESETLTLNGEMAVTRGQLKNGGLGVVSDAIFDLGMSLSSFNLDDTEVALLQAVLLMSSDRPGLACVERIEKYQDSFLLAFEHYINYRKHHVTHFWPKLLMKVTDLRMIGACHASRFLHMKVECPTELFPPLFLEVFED
# Summary of the method: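 Readout is reporter mRNA induction measured by RT-PCR, fluorescent labelling and capillary electrophoresis, fitted upward relative to DMSO. Transiently transfected human HepG2 cells expressing NR-Gal4 chimeras were dosed for 24 h, medium containing 3 nM 6-alpha-fluorotestosterone.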
# [8] = ATG_XTT_Cytotoxicity_XSP1: Cytotoxicity Assessment in the Attagene TRANS-FACTORIAL Multi-Species (XSP1) HepG2 Assay (AID 2283810)
# Summary of the method: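 XTT viability readout taken at 24 hours post-dosing in HepG2 liver cells co-treated with 3 nM 6-alpha-fluorotestosterone. Signal loss relative to DMSO controls reflects cytotoxicity.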
# [9] = system: turtle Androgen Receptor (AR), gene 101947425; assay: ATG_trAR_XSP2: Attagene TRANS-FACTORIAL Multi-Species (XSP2) HepG2 Assay for turtle Androgen Receptor (AR) (AID 2283815);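 as to AC50: potency for gain of reporter signal meaning activation above DMSO baseline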
# Summary of the method: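 Reporter transcripts were quantified via RT-PCR and capillary electrophoresis and fitted upward against DMSO. Transiently transfected human HepG2 cells carrying NR-Gal4 chimeras were exposed 24 h, with 3 nM 6-alpha-fluorotestosterone plus 1.5 nM norgestrel added.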
# [10] = system: chicken Androgen Receptor (AR), gene 422165; assay: ATG_chAR_XSP2: Attagene TRANS-FACTORIAL Multi-Species (XSP2) HepG2 Assay for chicken Androgen Receptor (AR) (AID 2283819);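 also: hits raise reporter mRNA above DMSO so potency is for activation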
# Summary of the method: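 Readout is reporter mRNA induction via RT-PCR/capillary electrophoresis after 24 h chemical exposure, positive direction relative to DMSO. Transiently transfected HepG2 express chimeric chicken AR–GAL4; AR stimulated by 3 nM 6-alpha-fluorotestosterone and 1.5 nM norgestrel.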
smiles,measurement,setting,value
Cc1cc(=O)oc2cc(N(C)C)ccc12,outcome,[1],inactive
same,AC50,[2],49.9 µM (active)
same,outcome,[2],inactive
same,outcome,[3],inactive
same,outcome,[4],inactive
same,AC50,[5],31.4 µM (active)
same,outcome,[5],inactive
same,AC50,[6],100 µM (active)
same,outcome,[6],inactive
Clc1ccc(C(c2ccccc2Cl)C(Cl)Cl)cc1 (configuration not stated),outcome,[1],inactive
same,AC50,[2],1.29 µM (active) and 8.5 µM (active)
same,AC50,[3],3.01 µM (active) and 5.58 µM (active)
same,AC50,[5],3.1 µM (active) and 7.58 µM (active)
same,AC50,[6],2.3 µM (active) and 2.61 µM (active)
CCCCC(CC)COC(=O)c1ccc(O)cc1 (configuration not stated),outcome,[7],inactive
same,AC50,[8],63.8 µM (active)
same,AC50,[2],25.3 µM (active)
same,outcome,[4],inactive
same,AC50,[9],53.2 µM (active)
same,AC50,[5],6.15 µM (active)
same,AC50,[6],33.4 µM (active)
same,AC50,[10],51.9 µM (active)
Oc1ccc2cc(SSc3ccc4cc(O)ccc4c3)ccc2c1,outcome,[1],inactive
same,AC50,[2],1.07 µM (active)
same,outcome,[2],inactive
same,outcome,[9],inactive
same,AC50,[5],2.29 µM (active) and 634 nM (active)
same,AC50,[6],0.822 µM (active)
same,AC50,[10],40.7 µM (active)
same,outcome,[10],inactive
OCc1cccc(Oc2ccccc2)c1,outcome,[1],inactive
same,AC50,[2],17.1 µM (active) and 11.5 µM (active)
same,AC50,[3],26.9 µM (active) and 8.78 µM (active)
same,outcome,[4],inactive
same,AC50,[5],16 µM (active) and 6.22 µM (active)
same,AC50,[6],23.5 µM (active) and 14.7 µM (active)
O=c1c(O)c(-c2ccc(O)cc2)oc2cc(O)cc(O)c12,outcome,[1],inactive
same,AC50,[2],2.27 µM (active) and 1.08 µM (active)
same,AC50,[9],3.01 µM (active) and 1.32 µM (active)
same,AC50,[5],3 µM (active) and 1.53 µM (active)
same,AC50,[6],1.61 µM (active) and 981 nM (active)
same,AC50,[10],3.26 µM (active) and 1.35 µM (active)
BrCc1cccc(Oc2ccccc2)c1,outcome,[1],inactive
same,AC50,[2],15.9 µM (active) and 18.2 µM (active)
same,AC50,[3],21.3 µM (active) and 7.91 µM (active)
same,AC50,[5],27.5 µM (active) and 21.5 µM (active)
same,AC50,[6],19.2 µM (active) and 11.9 µM (active)
